Bioassay records (PubChem BioAssay)
Bst PK mod: alters activity of Bacillus stearothermophilus pyruvate kinase; purified pyruvate kinase, luminescence ATP production; ribose 5-phosphate activator present at AC10; Potency, µM; actives 1.2% (n = 51,000); AID 361; in the data active = potency below about 11 µM; inconclusive = mostly about 12 µM to 25 µM;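 the screen sought inhibitors and activators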
Luciferase inh: blocks Photinus pyralis firefly luciferase activity. P08659. purified firefly luciferase, luminescence, 8 min. Potency, µM (series often up to 57.1 µM), most hits filed as inhibitors. actives 2.2% (n = 72,000). AID 411; active = well fitted inhibition curve with a large enough effect; inconclusive = small, poorly fitted or top-dose-only effect; note: nearly all actives have a fitted effect of over 40% in size
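Compounds were tested as concentration series (qHTS) against purified P. pyralis luciferase with luciferin and 10 uM ATP in 50 mM imidazole pH 7.2, 50 mM KCl, 7 mM MgCl2, 0.01% Tween 20, 0.05% BSA. Luminescence was read after 8 min at ambient temperature.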
GBA activity: human lysosomal glucosylceramidase modulation; purified enzyme, resorufin glucoside fluorescence (screen aimed at inhibitors), 20 min; P04062; actives 1.1% (n = 48,000); Potency, µM; AID 360; in the data active = potency below about 15 µM; inconclusive = mostly about 16 µM to 33 µM;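 note: the screen sought inhibitors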
Target sequence (P04062 whole entry, looked up): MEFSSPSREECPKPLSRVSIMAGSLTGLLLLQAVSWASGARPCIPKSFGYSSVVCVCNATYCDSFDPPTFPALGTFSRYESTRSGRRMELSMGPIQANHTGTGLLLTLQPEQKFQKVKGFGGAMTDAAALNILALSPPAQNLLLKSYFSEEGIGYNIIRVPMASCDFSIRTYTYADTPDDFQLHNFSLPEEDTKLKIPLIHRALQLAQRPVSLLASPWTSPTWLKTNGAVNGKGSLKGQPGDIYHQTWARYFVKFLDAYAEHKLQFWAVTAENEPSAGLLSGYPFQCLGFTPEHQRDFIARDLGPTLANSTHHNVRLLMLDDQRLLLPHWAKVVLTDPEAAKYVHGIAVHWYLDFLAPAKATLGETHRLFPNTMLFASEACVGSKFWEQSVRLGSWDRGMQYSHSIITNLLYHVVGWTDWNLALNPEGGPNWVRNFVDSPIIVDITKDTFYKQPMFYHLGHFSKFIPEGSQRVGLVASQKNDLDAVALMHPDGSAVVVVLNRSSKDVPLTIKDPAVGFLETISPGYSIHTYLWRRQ
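Compounds titrated against 0.2 nM normal enzyme, 30 uM resorufin beta-D-glucopyranoside substrate, citrate/phosphate buffer with taurocholate and tween-20, pH 5.9. Reaction ran 20 min at room temperature; fluorescence (Ex 548/Em 600) gave AC50.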
A number is an active result; – = inactive; ? = inconclusive; · = not tested or not shown; ! = a repeat was not active; [ ] = dose if it differs, or a comment. Rows were chosen to be rich in hits. Some 3.2% of all compounds tested hit in one or more screens of this group.

SMILES	Bst PK mod	Luciferase inh	GBA activity
CC(C)(C)OC(=O)N[C@@H](Cc1ccccc1)c1nnc(S(=O)(=O)Cc2cccc(F)c2)o1	–	–	14.8
O=C(O)C[C@H]1OCC=C2C[N@@+]3([O-])CC[C@]45c6ccccc6N[C@@H]4[C@@H]1[C@H]2C[C@H]53	·	–[11.4 µM]	·
O=C1C=CC2=C3c4cc(O)c(O)cc4C[C@@]3(O)COC2=C1O	·	–[11.4 µM]	·
C=CCn1cnc2c(c1=O)c1nc3ccccc3nc1n2-c1ccccc1	–	–	–
CCOC(=O)CCN1C(=O)[C@H]2[C@H]3[C@H](O)[C@H](O)C/C(=N/O[C@@H]4O[C@@H](COC(C)=O)[C@@H](OC(C)=O)[C@@H](OC(C)=O)[C@H]4OC(C)=O)[C@@H]3CC[C@@H]2C1=O	·	–[11.4 µM]	·
COc1ccc(C(=O)Nc2ccc(-c3cn4ccsc4n3)cc2)cc1S(=O)(=O)N1CCOCC1	–	–	?
COc1ccc(NC(=O)C2CCN(c3cc(C)nc(-c4ccccc4)n3)CC2)cc1	–	–	13.2
COc1cc(NC(=O)c2cc3c(C)nc4ccccc4c3o2)cc(OC)c1OC	·	–	·
N=c1c2c(-c3ccccc3)c(-c3ccccc3)oc2ncn1CCN1CCOCC1	–	–	–
Cn1cccc1-c1nc2ccc(NC(=O)c3cccs3)cc2[nH]1	–	–	–
O=C(NC1=NCCS1)c1cccs1	–	–	–
O=C(O)c1ccc(COc2ccc(CO)cc2Cl)cc1	–	–	–
CO[C@@H]1COC(=O)[C@H]2CCCN2C(=O)[C@@H](C)COC(=O)C/C=C\[C@H]1C	·	–[11.4 µM]	·
Cc1ccc2nc(-c3cccc(-c4nc5ccc(C)cc5o4)n3)oc2c1	–	–	–
O=C(NCCC(=O)N1CCN(c2ncccn2)CC1)c1ccccc1	–	–	–
Clc1ccc(-n2ncc3c(NCc4ccccn4)ncnc32)cc1	?	–	·
COc1cccc(Cn2c(=O)c(C)nc3cnc(Nc4ccccc4)nc32)c1	·	–[11.4 µM]	·
N#CCCN1CCN(C(=S)c2ccc(-c3cc(Cl)ccc3Cl)o2)CC1	–	–	–
N=C1C(c2ccccc2)=C(O)C2CCc3ccccc3N12 (stereo not drawn)	·	–	–
CC1CCN(C(=O)c2cc(-c3ccccc3O)on2)CC1	·	10µM	·
CC(=O)Nc1ccc(NC(=O)c2cc(C)nn2-c2ccccc2)cc1	–	–	12
OC[C@@H]1O[C@@H](n2cnc3c(NCCc4ccccc4)ncnc32)[C@@H](O)[C@H]1O	·	–	·
COc1ccc(/C=N/n2c(N)nc3ccccc32)cc1OC	8.4	6.3µM	–
CCCn1c(=O)[nH]c2nc(-c3ccc(S(=O)(=O)O)cc3)[nH]c2c1=O	·	–	·
Cc1cccc(-n2ncc3c(NC4CCCCC4)ncnc32)c1	·	10µM	·
SMILES	Bst PK mod	Luciferase inh	GBA activity
N=C1C(c2ccc(Br)cc2)=C(O)C2CCc3ccccc3N12 (stereo not drawn)	3	–	–
Nn1c(Nc2ccccc2)nc2ccccc2c1=O	·	–	·
CCOC(=O)c1ccc2c(c1)nc(COc1ccccc1C#N)n2CC	–	–	–
N#Cc1cccc(-c2nc(NCc3cccs3)c3ccccc3n2)c1	·	–[2.29 µM]	·
O=C1[C@H]2[C@H]3[C@H](O)[C@H](O)C/C(=N/OC[C@@H](O)COCc4ccco4)[C@H]3CC[C@@H]2C(=O)N1C[C@@H]1CCCO1	·	–[11.4 µM]	·
C=CCn1cnc2c(c1=O)c1nc3ccccc3nc1n2/N=C/c1cccc(OC)c1OC	?	–	6.6
CN1CCN(c2ncncc2-c2cccnc2)CC1	·	–[2.29 µM]	·
O=C(Nc1cccnc1)c1ccc(COCC(F)(F)F)cc1	–	–	5.1
CCCNC(=O)OC[C@@H]1O[C@H](CCO/N=C(\C)CCN2CCc3nc(-c4ccccc4)c(-c4ccccc4)cc3C2)C=C[C@@H]1Oc1ccc(OC)cc1	·	–[11.4 µM]	·
CCOC(=O)C1CCN(c2nc3ccccc3nc2C(C#N)C(=O)OC(C)COC)CC1 (stereo not drawn)	5.6	–	·
COC(=O)c1[nH]c2cc(OC)c(OC)cc2c1NC(=O)c1cccc(OC)c1	–	7.94µM	–
CC(C)Cc1cc(-c2ccco2)c(C#N)c(N)n1	·	–	·
NC(=O)CSc1nc(N)c2c3c(sc2n1)CCCCC3	11	13µM	·
C=CCSc1nc2ccccc2c(=O)n1Cc1ccco1	·	–[11.4 µM]	·
Cn1c2ccccc2c2ncn(CCCN3CCOCC3)c(=O)c21	9.7	–	–
CO[C@H]1COC(=O)[C@@H](CCSC)NC(=O)C/C=C\[C@@H](C)COC(=O)[C@@H](OCc2ccccc2)/C=C\[C@@H]1C	·	–[11.4 µM]	·
O=C(Nc1ccccc1)N1CC[C@@]2(CCCN(C(=O)c3ccncc3)C2)C1	·	–[11.4 µM]	·
CC(C)Nc1oc(-c2cccc3ccccc23)nc1C#N	–	20µM	–
Cn1cc(-c2nc3cnc(N4CCOCC4)nc3n(CCC#N)c2=O)c2ccccc21	·	–[11.4 µM]	·
CC(C)c1ccc2c(c1)CC[C@@H]1[C@@](C)(CN)CCC[C@@]21C	·	–[11.4 µM]	·
O=C(CN1C2=NCCCN2c2ccccc21)c1ccc2c(c1)OCO2	–	–	–
N#Cc1c(/N=C/c2cccs2)sc2c1CCC2	?	10µM	–
O=C(Nc1ccc(C(=O)Nc2ccc(C(=O)Nc3ccc(S(=O)(=O)O)c4cc(S(=O)(=O)O)cc(S(=O)(=O)O)c34)cc2)cc1)Nc1ccc(C(=O)Nc2ccc(C(=O)Nc3ccc(S(=O)(=O)O)c4cc(S(=O)(=O)O)cc(S(=O)(=O)O)c34)cc2)cc1	·	–	·
CCn1c(=N)n(CC(=O)c2ccco2)c2ccccc21	·	–	13.4
Cc1cc(=O)[nH]c(SC/C=C/c2ccccc2)n1	–	–	–
SMILES	Bst PK mod	Luciferase inh	GBA activity
Cn1c(CCN2CCOCC2)nc2cc(NC(=O)COc3ccc(Cl)cc3)ccc21	–	–	–
O=C(NCC12CC3CC(CC(C3)C1)C2)c1nn2c(c1Cl)NC(c1ccco1)CC2C(F)(F)F (stereo not drawn)	–	–	14
CN(C)c1ccc(N=Cc2ccco2)cc1	·	20µM	·
CC(C)(C)NC(=O)[C@@H]1C[C@H]2CCCC[C@@H]2CN1C[C@H](O)[C@H](Cc1ccccc1)NC(=O)[C@@H](CC(N)=O)NC(=O)c1ccc2ccccc2n1	·	–	·
CCOCC(=O)Nc1ccc(-c2cn3cccnc3n2)cc1	–	–	–
CCOc1ccc(NC(C)=O)cc1	·	–	·
CCCCCCCCCCCCCCC[C@H](O)[C@H](N)CO	·	–	·
O=S(=O)(Nc1ccc(-c2cn3ccsc3n2)cc1)c1ccc2c(c1)OCCO2	–	–	14.9
CC(C)=CCC/C(C)=C/CO/N=C1/C[C@@H](O)[C@@H](O)[C@@H]2[C@@H]3C(=O)N(C4CCCCC4)C(=O)[C@H]3CC[C@H]12	·	–[11.4 µM]	·
COCCCn1cnc2c(c1=O)c1nc3ccccc3nc1n2-c1ccccc1	–	–	–
NC(=O)c1ccsc1NC(=O)CSc1ccccc1F	–	–	–
CCNc1nc(N)c(C(=O)c2ccc(Cl)s2)s1	2.17	?	?
OCC#CCSc1nnc(-c2ccncc2)o1	–	–	–
c1ccc(CSc2nnc(-c3ccco3)n2Cc2ccco2)cc1	–	–	–
COCC(=O)/C=C1\Sc2ccccc2N1C	–	–	–
N#Cc1c(/N=C/c2ccco2)sc2c1CCCCC2	0.52	0.79µM	–
CNc1cc(-c2ccccc2C(F)(F)F)ncn1	·	–[2.29 µM]	·
Cc1cc(-c2nnco2)c(C)n1-c1ccccc1	·	13µM	–
Cc1ncc2c(c1O)COP(=O)(O)OC2	·	–	·
O=C(c1cc(-c2ccccc2O)on1)N1CCc2ccccc2C1	·	–	·
O=C1c2ccccc2S(=O)(=O)N1Cc1nc2ccccc2s1	·	?	–
c1ccc(-c2oc3ncnc(NCCN4CCOCC4)c3c2-c2ccccc2)cc1	–	–	13
Cc1nn2c3c(cnc2c1-c1ccccc1)C(=O)CCC3	–	–	–
CCN1C(=O)[C@H]2[C@H]3[C@H](O)[C@H](O)C/C(=N/OC[C@@H](C)[C@H](OCc4ccccc4)C(C)C)[C@@H]3CC[C@@H]2C1=O	·	–[11.4 µM]	·
COc1ccccc1CNc1ccnc(-c2ccccc2CN(C)C)n1	·	–[2.29 µM]	·
C#CCCCO/N=C1/C[C@@H](O)[C@@H](O)[C@@H]2[C@H]3C(=O)N(c4ccc(F)cc4F)C(=O)[C@@H]3CC[C@H]12	·	–[11.4 µM]	·
